Measurements from the supplement of paper PMC6897291.

Tests used:
RIVA [1] = assay: growth inhibition by drug plus 177Lu-lilotomab satetraxetan (1 - RLU/untreated control) (fraction); higher = stronger inhibition; conditions: 177Lu-lilotomab satetraxetan 0.5 ug/ml
In short: (§1)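 Plates pre-printed with the Selleck Cambridge Cancer Compound library at 10/100 nM (RIVA) or 10/1,000 nM (U-2932) received 3,000 cells/well. These cells had been washed after 18 h untreated or with a radiolabelled anti-CD37 antibody conjugate (~600 MBq/mg; 0.5 µg/ml RIVA, 1 µg/ml U-2932). Growth inhibition was obtained from RealTime-Glo luminescence in relation to untreated no-drug wells. Each daily read from day 3, taken after 1 h at 37°C, was converted as 1 − RLU/mean of 48 such wells per plate.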

U-2932 [2] = assay: growth inhibition by drug alone (1 - RLU/untreated control) (fraction); higher = stronger inhibition; conditions: 177Lu-lilotomab satetraxetan 0 ug/ml
In short: as §1

RIVA [3] = assay: as above; conditions: 177Lu-lilotomab satetraxetan 0 ug/ml
In short: as §1

U-2932 [4] = assay: growth inhibition by drug plus 177Lu-lilotomab satetraxetan (1 - RLU/untreated control) (fraction); higher = stronger inhibition; conditions: 177Lu-lilotomab satetraxetan 1 ug/ml
In short: as §1

| Compound | growth inhibition by drug plus 177Lu-lilotomab satetraxetan (RIVA [1]; 100 nM, time (day): 5) | growth inhibition by drug plus 177Lu-lilotomab satetraxetan (RIVA [1]; 100 nM, time (day): 6) | growth inhibition by drug alone (U-2932 [2]; 10 nM, time (day): 3) | growth inhibition by drug alone (U-2932 [2]; 10 nM, time (day): 4) | growth inhibition by drug alone (U-2932 [2]; 10 nM, time (day): 5) | growth inhibition by drug alone (U-2932 [2]; 10 nM, time (day): 6) | growth inhibition by drug alone (U-2932 [2]; 1000 nM, time (day): 3) | growth inhibition by drug alone (U-2932 [2]; 1000 nM, time (day): 4) | growth inhibition by drug alone (U-2932 [2]; 1000 nM, time (day): 5) | growth inhibition by drug alone (U-2932 [2]; 1000 nM, time (day): 6) | growth inhibition by drug alone (RIVA [3]; 10 nM, time (day): 3) | growth inhibition by drug alone (RIVA [3]; 10 nM, time (day): 4) | growth inhibition by drug alone (RIVA [3]; 10 nM, time (day): 5) | growth inhibition by drug alone (RIVA [3]; 10 nM, time (day): 6) | growth inhibition by drug alone (RIVA [3]; 100 nM, time (day): 3) | growth inhibition by drug alone (RIVA [3]; 100 nM, time (day): 4) | growth inhibition by drug alone (RIVA [3]; 100 nM, time (day): 5) | growth inhibition by drug alone (RIVA [3]; 100 nM, time (day): 6) | growth inhibition by drug plus 177Lu-lilotomab satetraxetan (U-2932 [4]; 10 nM, time (day): 3) | growth inhibition by drug plus 177Lu-lilotomab satetraxetan (U-2932 [4]; 10 nM, time (day): 4) | growth inhibition by drug plus 177Lu-lilotomab satetraxetan (U-2932 [4]; 10 nM, time (day): 5) | growth inhibition by drug plus 177Lu-lilotomab satetraxetan (U-2932 [4]; 10 nM, time (day): 6) | growth inhibition by drug plus 177Lu-lilotomab satetraxetan (U-2932 [4]; 1000 nM, time (day): 3) | growth inhibition by drug plus 177Lu-lilotomab satetraxetan (U-2932 [4]; 1000 nM, time (day): 4) | growth inhibition by drug plus 177Lu-lilotomab satetraxetan (U-2932 [4]; 1000 nM, time (day): 5) | growth inhibition by drug plus 177Lu-lilotomab satetraxetan (U-2932 [4]; 1000 nM, time (day): 6) | growth inhibition by drug plus 177Lu-lilotomab satetraxetan (RIVA [1]; 10 nM, time (day): 3) | growth inhibition by drug plus 177Lu-lilotomab satetraxetan (RIVA [1]; 10 nM, time (day): 4) | growth inhibition by drug plus 177Lu-lilotomab satetraxetan (RIVA [1]; 10 nM, time (day): 5) | growth inhibition by drug plus 177Lu-lilotomab satetraxetan (RIVA [1]; 10 nM, time (day): 6) | growth inhibition by drug plus 177Lu-lilotomab satetraxetan (RIVA [1]; 100 nM, time (day): 3) | growth inhibition by drug plus 177Lu-lilotomab satetraxetan (RIVA [1]; 100 nM, time (day): 4) |
| --- | --- | --- | --- | --- | --- | --- | --- | --- | --- | --- | --- | --- | --- | --- | --- | --- | --- | --- | --- | --- | --- | --- | --- | --- | --- | --- | --- | --- | --- | --- | --- | --- |
| Cc1ccnc(NS(=O)(=O)c2ccc(NC(=O)Nc3ccc(S(=O)(=O)Nc4nccc(C)n4)cc3)cc2)n1 | 0.541 | 0.545 | – | – | – | – | – | – | – | – | – | – | – | – | – | – | – | – | – | – | – | – | – | – | – | – | – | – | – | – | – | – |
| CCNC(=O)c1noc(-c2cc(C(C)C)c(O)cc2O)c1-c1ccc(CN2CCOCC2)cc1 | 0.988 | 0.988 | 0.0556 | 0.0532 | -0.00948 | 0.11 | 0.942 | 0.972 | 0.981 | 0.982 | 0.0724 | -0.0275 | -0.068 | -0.156 | 0.971 | 0.977 | 0.978 | 0.975 | 0.117 | 0.0968 | 0.0861 | 0.245 | 0.936 | 0.973 | 0.981 | 0.984 | 0.398 | 0.414 | 0.469 | 0.516 | 0.982 | 0.988 |
| Cc1ccc(NC(=O)c2ccc(CN3CCN(C)CC3)cc2)cc1Nc1nccc(-c2cccnc2)n1 [Imatinib (Gleevec)] | 0.462 | 0.483 | 0.114 | 0.0795 | 0.0573 | -0.108 | -0.0113 | -0.0535 | -0.0116 | -0.0612 | -0.0508 | -0.0897 | -0.292 | -0.626 | -0.513 | -0.311 | -0.289 | -0.464 | -0.0306 | 0.0247 | 0.124 | 0.134 | -0.0872 | -0.0527 | 0.073 | 0.171 | 0.424 | 0.545 | 0.568 | 0.595 | 0.301 | 0.444 |
| Cc1cc(O)c2c(c1)C(=O)c1cccc(O)c1C2=O [Chrysophanic acid (Chrysophanol)] | 0.559 | 0.574 | -0.0586 | -0.0671 | -0.0488 | 0.0657 | -0.0803 | -0.0522 | -0.0654 | 0.0406 | -0.266 | -0.269 | -0.305 | -0.322 | -0.0635 | -0.135 | -0.0963 | -0.115 | -0.0546 | -0.0035 | 0.0467 | 0.1 | -0.0941 | -0.0464 | -0.00693 | 0.13 | 0.425 | 0.48 | 0.511 | 0.511 | 0.489 | 0.543 |
| COc1cc2ncnc(Nc3ccc(F)c(Cl)c3)c2cc1OCCCN1CCOCC1 [Gefitinib (Iressa)] | 0.503 | 0.494 | 0.0523 | -0.0185 | -0.0608 | -0.248 | -0.147 | -0.0975 | -0.157 | -0.226 | -0.00639 | -0.111 | -0.168 | -0.438 | -0.234 | -0.33 | -0.334 | -0.479 | -0.0292 | -0.0156 | -0.0275 | 0.0384 | -0.218 | -0.0647 | -0.0381 | 0.0874 | 0.402 | 0.522 | 0.546 | 0.553 | 0.408 | 0.485 |
| COc1cc2ncnc(-n3nc(-c4ccccn4)nc3N)c2cc1OC | 0.579 | 0.559 | 0.133 | 0.114 | 0.0839 | 0.0512 | 0.057 | 0.0631 | 0.00213 | -0.164 | -0.00526 | 0.0304 | -0.00529 | -0.18 | -0.0276 | -0.0495 | -0.074 | -0.143 | 0.0575 | 0.105 | 0.1 | 0.113 | -0.00115 | 0.0649 | 0.0622 | 0.0772 | 0.485 | 0.573 | 0.58 | 0.588 | 0.535 | 0.578 |
| O=C(CCCCCCC(=O)Nc1cccnc1)NO [Pyroxamide] | 0.511 | 0.509 | -0.0932 | -0.0929 | -0.129 | -0.234 | 0.82 | 0.79 | 0.759 | 0.717 | -0.263 | -0.352 | -0.468 | -0.514 | -0.333 | -0.305 | -0.265 | -0.306 | -0.106 | -0.0647 | -0.00568 | 0.0937 | 0.6 | 0.542 | 0.472 | 0.474 | 0.358 | 0.433 | 0.464 | 0.49 | 0.454 | 0.507 |
| CN(C)C[C@@H]1CCn2cc(c3ccccc32)C2=C(C(=O)NC2=O)c2cn(c3ccccc23)CCO1 | 0.554 | 0.545 | 0.148 | 0.0748 | 0.0024 | -0.0699 | 0.292 | 0.306 | 0.226 | 0.249 | 0.0588 | 0.0867 | -0.0102 | -0.214 | 0.041 | 0.0997 | 0.0496 | -0.0383 | 0.0704 | 0.125 | 0.141 | 0.173 | 0.448 | 0.48 | 0.458 | 0.49 | 0.423 | 0.561 | 0.581 | 0.582 | 0.462 | 0.539 |
